# Bioassay records deposited in PubChem by several laboratories.
# NR1D1 modulator: modulators of human Rev-erb alpha DNA binding. Rev-erbα–FITC-DNA binding, fluorescence polarization, 90 min. P20393. AID 1259318. 370,000 compounds, 0.79% hits. activity, % at 10 µM;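 active = activity above about 14%, limit read from the data; passing the limit was not always enough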;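 note: 0% = DMSO wells with 35 nM protein and 100% = DMSO wells with 750 nM protein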
# Target sequence (P20393 whole entry, looked up): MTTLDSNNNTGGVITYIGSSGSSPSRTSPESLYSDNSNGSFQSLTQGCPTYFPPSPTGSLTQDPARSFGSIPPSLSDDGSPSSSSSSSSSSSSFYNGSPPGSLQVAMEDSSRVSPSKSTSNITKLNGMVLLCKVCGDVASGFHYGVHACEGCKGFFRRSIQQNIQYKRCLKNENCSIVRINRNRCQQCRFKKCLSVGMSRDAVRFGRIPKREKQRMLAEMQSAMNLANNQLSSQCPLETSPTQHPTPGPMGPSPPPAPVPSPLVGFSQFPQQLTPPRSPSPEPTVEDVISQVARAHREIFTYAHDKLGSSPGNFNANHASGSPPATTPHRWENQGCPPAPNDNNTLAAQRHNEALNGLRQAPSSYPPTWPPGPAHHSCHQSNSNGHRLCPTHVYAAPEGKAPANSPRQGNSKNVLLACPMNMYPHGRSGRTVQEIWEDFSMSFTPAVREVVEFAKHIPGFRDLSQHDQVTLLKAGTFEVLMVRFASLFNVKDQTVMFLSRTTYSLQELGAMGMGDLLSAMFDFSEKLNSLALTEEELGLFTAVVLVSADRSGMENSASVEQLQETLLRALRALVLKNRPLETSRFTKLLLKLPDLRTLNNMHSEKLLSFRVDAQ
# PG9 binder: PG9 antibody binding by small molecule; TR-FRET gp120-PG9 antibody binding; inhibition, % at 6.7 µM; 360,000 compounds, 0.43% hits; in the data active = inhibition above about 8.5%
# NPR1 activator: GC-A (human) enzyme activation; HEK293 GC-A cells, cGMP TR-FRET, EC30 ANP; 0% at EC30 ANP, 100% saturating ANP; P16066; activation, % at 10 µM; 370,000 compounds, 0.14% hits; AID 1671463; in the data active = activation above about 40%
# NPR2 activator: GC-B (human) receptor activation; 370,000 compounds, 0.11% hits; activation, % at 10 µM; HEK293-GC-B cells, CNP EC30, cGMP TR-FRET; 0% at EC30 CNP, 100% saturating CNP; AID 1920062;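 active = activation at 10 µM reaching about 35% in either raw or pattern-adjusted values, limit read from the data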
# V-ATPase pHluor: regulators of yeast V-ATPase proton transport; S. cerevisiae, pHLuorin cytosolic pH fluorescence; response, % at 10 µM; 350,000 compounds, 0.37% hits; AID 504577; in the data active = response mostly above about 7.3%, no sharp cut-off; inactive = mostly below about 5.4%; note: actives read high
# VATPase regulator: yeast V-ATPase proton transport regulation; 980 compounds, 2% hits; shares compounds with V-ATPase pHluor; response, % at 10 µM; S. cerevisiae pHLuorin cytosolic pH; AID 602197; in the data active = response above about 24%;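 note: plate controls were vehicle wells for no effect and positive control wells for full effect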
# Active calls of the source: *; · = no result shown; ! = not confirmed by another sample. Most compounds without a hit are left out; they make up all but 1.6% or so of the library.
SMILES,NR1D1 modulator,PG9 binder,NPR1 activator,NPR2 activator,V-ATPase pHluor,VATPase regulator
COc1ccc(CN2C(=O)CCCC2(C)c2nnnn2-c2ccc3c(c2)OCCO3)cc1 (stereo unspecified),2,·,-2,-3,·,·
C[n+]1cc[nH]c1SCC(=O)c1ccc(Cl)cc1,-2,-3,-5,10,7.5*,4
CCOC(=O)c1nn(-c2ccccc2F)c2nc(-c3ccco3)c(C#N)c(=O)n12,14,-1,8,-4,0,·
CN1CCc2c(sc(N)c2C(=O)O)C1,-1,-1,0,0,9.6*,1
CCOC(=O)CCCNC(=O)COC(=O)CCC(=O)c1ccc(F)cc1,-3,-1,0,1,1,-3
CCc1ccc(NC(=O)C2CCCN(S(=O)(=O)c3cnc[nH]3)C2)cc1 (stereo unspecified),·,·,·,·,11*,0
O=C(Nc1nccs1)c1ccc(CSc2ccccc2)o1,0,-3,7,2,2,·
Cc1ccc(CSCC(=O)N2CCN(c3ccc(F)cc3)CC2)cc1,-5,-2,3,-1,12*,0
Cc1ccc(S(=O)(=O)NCCC(=O)N2CCN(S(=O)(=O)c3cccc(F)c3)CC2)cc1C,5,0,3,2,9.1*,-5
CCCCC1=CC2=C(c3ccco3)C(=O)C(C)(OC(=O)c3ccc(OC)cc3)C(=O)C2=CN1CCCOC(C)C (stereo unspecified),3,1,-1,0,-4,·
COc1ccccc1CNS(=O)(=O)c1ccc2c(c1)CCCN2C(C)=O,-5,3,1,4,12*,-18
CCOc1ccc(NC(=O)/C(C#N)=C/c2cn(CC(=O)O)c3ccccc23)cc1,-1,0,2,0,7.1*,-1
Cn1c2ccc(F)cc2c2nnc(SCC(=O)Nc3cccc(O)c3)nc21,7,3,13,12,11*,-1
CCOC(=O)C1=C(C)NC(SCC(=O)OC)=C(C#N)C1c1ccc(C(=O)OC)cc1 (stereo unspecified),3,0,-3,-9,9.9*!,-1
COc1ccc(-c2cc(NC(=O)Cc3c[nH]c4ccccc34)ccc2Nc2cccnc2)c(OC)c1,9,-2,3,-4,·,·
Cc1cc(Br)ccc1NC(=O)CN(C)C(=O)C1CCN(C(=O)c2ccc(F)cc2)CC1,1,0,4,2,12*,1
CN(C)S(=O)(=O)c1ccc(C(=O)NCC(=O)Nc2ccc(F)c(F)c2)cc1,-3,0,-2,-1,7.0*,1
CCCc1nc2ccccc2c(C(=O)OCC(=O)N2CCc3ccccc32)c1CC,-4,1,2,5,0,·
COc1ccc(OC)c(CNC(=O)C2CCN(S(C)(=O)=O)CC2)c1,0,0,2,0,11*,-1
Cn1c2ccccc2c2nnc(SCC(=O)Nc3cccc(C(=O)O)c3)nc21,2,0,2,7,6,·
O=C(Cc1ccc([N+](=O)[O-])cc1)Nc1cccc(C(F)(F)F)c1,-4,1,-1,-5,12*,-2
COCCCNC(=O)C(Cc1ccccc1)NS(=O)(=O)c1ccc2c(c1)c(=O)n(C)c(=O)n2C (stereo unspecified),-3,0,4,5,16*,-2
COc1ccc(OCC(=O)Nc2nc3ccccc3[nH]2)cc1,-1,-1,-2,-7,5,·
CN(C)CCNC(=O)c1cccc(S(=O)(=O)Nc2ccc(F)cc2)c1,-1,0,2,5,6.2*,1
CN(C(=O)c1cccc(NC(=O)Cc2ccc(NC(=O)C3CCN(C(=O)CCc4ccccc4)CC3)cc2)c1)C1CCCCC1,-8,0,5,3,7.7*,0
SMILES,NR1D1 modulator,PG9 binder,NPR1 activator,NPR2 activator,V-ATPase pHluor,VATPase regulator
O=C(Nc1ccc(F)c(F)c1)C1CCN(S(=O)(=O)c2cccs2)CC1,-8,0,-4,2,8.3*,-5
COC(=O)[C@]12C[C@H](CC(=O)NCc3ccccc3)C(=O)N(Cc3cccc4ccccc34)C1=C[C@H](C1CCCC1)O[C@@H]2C,0,·,-3,-7,·,·
CSc1nc(C)cc(C)c1C#N,-2,-2,4,-5,·,·
Cc1cc(C(=O)OCC(=O)Nc2sc3c(c2C#N)CCC(C)C3)c2ccccc2n1 (stereo unspecified),-2,0,-3,-3,13*,-3
O=C(N/N=C/c1ccc(O)cc1O)c1ccncc1,-2,-3,1,-3,6.8*,-2
CC(C)CNC(=O)COC(=O)CCC(=O)c1ccc(F)cc1,-1,0,1,-2,0,·
CN(C(=O)CCn1nnc(-c2cccs2)n1)C1CCCCC1,8,·,-1,-3,·,·
O=C(COC(=O)c1ccccc1NCc1ccco1)Nc1ccc2c(c1)OCO2,5,0,-2,-4,-3,·
COc1ccc(C(=O)N2CC(=O)N(CCc3ccccc3)C(=O)C2)cc1OC,-1,-3,3,2,2,·
COc1ccc(N(CC(=O)N/N=C/c2cc(Br)c(C)o2)S(=O)(=O)c2ccc(NC(C)=O)cc2)cc1,0,0,-2,5,11*,-2
CCCCNC(=O)COC(=O)CCC(=O)c1ccc(F)cc1,1,-1,-3,2,2,2
CCOC(=O)COc1ccc2c(C#N)c3ccccn3c2c1,2,-4,-17,-14,9.6*,-20
COc1ccccc1Nc1nc2c(C)cccc2cc1C#N,12,0,-7,-10,-46,·
COc1ccc(CC(=O)N2CC(=O)N(CCc3ccccc3)C(=O)C2)cc1,-2,0,-2,-2,8.7*,-1
Cc1nn(C)cc1C(C)NC(=O)c1cc(COc2c(F)cccc2F)on1 (stereo unspecified),1,0,1,2,11*,-3
C=CCn1c(SCC(=O)Nc2c(C)n(C)n(-c3ccccc3)c2=O)nc2scc(-c3ccccc3)c2c1=O,-4,1,-2,-3,13*,1
O=C(OCC(=O)N1CCCC1=O)c1cc(Cl)ccc1O,-1,-1,0,-2,2,·
COc1ccc(-c2c(-c3ccc(OC)c(F)c3)c3ccccc3n2C)cc1,3,-2,-2,0,21*,3
COc1ccc(CCNC(=O)c2cc3ccccn3n2)cc1,-1,·,3,-4,·,·
CN(Cc1ccccc1)C(=O)OCc1cn(Cc2cc(F)ccc2F)nn1,2,·,-2,10,·,·
c1ccc(Cn2c(SCC3CCCCC3)nnc2-c2cccnc2)cc1,-3,·,2,3,·,·
